Source: PubChem BioAssay (Tox21)
Inconclusive results are not listed. Active and inactive are the calls of the source. The call rests on the fitted dose curve; in most records, active means well fitted activation curve with a large enough effect in the signal ratio in the repeat runs (not every such curve was filed as active); inconclusive means weak or mixed curves, or effect the other way; inactive means no such curve, though single readings can be large or run the other way; the % refers to the signal ratio.

Target: Glucocorticoid receptor (Homo sapiens) (UniProt P04150)
Sequence (P04150 whole entry, looked up): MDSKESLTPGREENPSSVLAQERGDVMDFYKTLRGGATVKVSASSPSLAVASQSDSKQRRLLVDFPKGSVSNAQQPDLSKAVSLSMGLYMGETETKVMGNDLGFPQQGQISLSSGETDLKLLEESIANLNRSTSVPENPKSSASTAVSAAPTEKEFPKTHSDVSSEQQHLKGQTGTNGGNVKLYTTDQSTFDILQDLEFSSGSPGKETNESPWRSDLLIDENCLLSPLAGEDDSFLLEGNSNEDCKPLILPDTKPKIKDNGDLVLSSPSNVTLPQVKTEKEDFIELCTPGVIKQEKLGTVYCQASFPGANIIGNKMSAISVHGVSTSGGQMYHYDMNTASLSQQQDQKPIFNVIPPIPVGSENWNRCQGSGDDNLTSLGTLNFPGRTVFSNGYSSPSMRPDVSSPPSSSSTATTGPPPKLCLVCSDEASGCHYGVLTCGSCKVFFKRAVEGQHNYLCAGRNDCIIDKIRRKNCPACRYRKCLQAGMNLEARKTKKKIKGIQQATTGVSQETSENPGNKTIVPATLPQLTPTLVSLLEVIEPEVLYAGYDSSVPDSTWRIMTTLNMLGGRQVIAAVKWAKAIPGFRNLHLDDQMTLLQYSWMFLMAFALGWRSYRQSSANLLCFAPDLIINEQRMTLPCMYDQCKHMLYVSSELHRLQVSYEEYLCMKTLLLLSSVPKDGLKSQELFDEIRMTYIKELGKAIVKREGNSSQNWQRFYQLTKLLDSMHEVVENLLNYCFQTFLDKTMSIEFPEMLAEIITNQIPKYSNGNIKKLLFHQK
Assay: qHTS assay to identify small molecule agonists of the glucocorticoid receptor (GR) signaling pathway (AID 720691)
Details: GR-bla HeLa, beta-lactamase reporter ratio, 18 h; series mostly up to 62.4 µM; activation: at the top concentration
Description: U.S. Tox21 Program National Center for Advancing Translational Sciences [NCATS] NIH Chemical Genomics Center [NCGC] U.S. Environmental Protection Agency [EPA] National Institutes of Environmental Health Sciences [NIEHS] National Toxicology Program [NTP] U.S. Food and Drug Administration [FDA] Tox21 Assay Overview: The Glucocorticoid receptor (GR) is one of the members of the nuclear receptor family of ligand-dependent transcription factors. GR plays a critical role in carbohydrate, protein and lipid metabolisms and programmed cell death. CellSensor GR-bla HeLa cell line (Invitrogen) contains a beta-lactamase reporter gene under the control of the glucocorticoid response element stably integrated into HeLa cells, a cervical cancer cell line that expresses glucocorticoid receptor. The activation of the reporter gene under culture conditions can be detected by fluorescence intensity. This cell line has been used to screen the Tox21 10K compound library and to identify the compounds that activate the GR signaling.
Tox21 Assay Protocol Summary: The GR-bla HeLa cells were dispensed at 1500 cells/6 ul/well in 1536-well black wall/clear bottom plates using a Multidrop Combi (ThermoFisher Scientific, Waltham, MA) dispenser. After the assay plates were incubated at a 37 C/5% CO2 incubator for 4 hours, 23 nL of compounds dissolved in DMSO, positive controls or DMSO only was transferred to the assay plate by a pintool station (Kalypsys, San Diego, CA). The plates were incubated at 37 C for 18 hours. After 1 uL of LiveBLAzerTM B/G FRET substrate was added using a Flying Reagent Dispenser (Aurora Discovery, San Diego, CA), the plates were incubated at room temperature for 2 hours, and fluorescence intensity was measured by an Envision plate reader (PerkinElmer, Shelton, CT).
On the % scale 0 is the no-effect control and ±100 the full control effect.

| SMILES | activation |
| --- | --- |
| C=COCCCCO | 7.56% (inactive) |
| CC[N+](C)(CC)CC | 0.547% (inactive) |
| Cc1ccccc1OCC(=O)O | 1.48% (inactive) |
| CN(C)CCc1c[nH]c2ccc(C[C@H]3COC(=O)N3)cc12 | 0.392% (inactive) |
| COC(=O)C(c1ccccc1Cl)N1CCc2sccc2C1 (stereo not given) | -1.49% (inactive) |
| CC/C=C\CCOC(=O)c1ccccc1 | 3.13% (inactive) |
| CC(C)(C)NCC(O)COc1cccc2c1CCC(=O)N2 (stereo not given) | 2.26% [at 29.2 µM] (inactive) |
| CC(C)C[P+](C)(CC(C)C)CC(C)C | 1.41% [at 79.2 µM] (inactive) |
| CCCCCCC(O)CO (stereo not given) | -0.141% (inactive) |
| CC(C)CC(O)Cc1ccccc1 (stereo not given) | 1.94% (inactive) |
| CCOC(=O)c1ccc(N(C)C)cc1 | 0.371% (inactive) |
| O=P(O)(O)C(O)(Cc1cccnc1)P(=O)(O)O | 0.355% (inactive) |
| CC(=O)Nc1ccc(OCCOCCOc2ccc(NC(C)=O)cc2)cc1 | 0.373% (inactive) |
| CCNC(=O)C(C)OC(=O)Nc1ccccc1 (stereo not given) | -1.61% (inactive) |
| O=C(O)Cc1ccccc1Oc1ccc(Cl)cc1Cl | -6.6% (inactive) |
| CCCOc1ccc(C(=O)OCCN(CC)CC)cc1N | -0.0258% (inactive) |
| CC/C=C/CCCCCCCCCCOC(C)=O | 1.57% (inactive) |
| CC(C)(Sc1cc(C(C)(C)C)c(O)c(C(C)(C)C)c1)Sc1cc(C(C)(C)C)c(O)c(C(C)(C)C)c1 | -2.07% [at 29.2 µM] (inactive) |
| C=CCn1cc[n+](C)c1 | -0.637% [at 79.2 µM] (inactive) |
| C=CC(C)(CCC=C(C)C)OC(=O)C(C)C (stereo not given) | 2.43% (inactive) |

| SMILES | activation |
| --- | --- |
| CN1C(CCl)Nc2cc(Cl)c(S(N)(=O)=O)cc2S1(=O)=O (stereo not given) | -3.32% (inactive) |
| O=S(=O)(O)c1ccc(Cl)cc1 | -1.11% (inactive) |
| CCC(C)(C)C | -0.681% [at 79.2 µM] (inactive) |
| CC(=O)Nc1ccc(S(=O)(=O)Nc2cc(C)on2)cc1 | 2.25% (inactive) |
| Cc1cc(O)c(Cl)cc1C | -1.16% (inactive) |
| CCCCNCC | -1.04% (inactive) |
| COC(=O)c1ccccc1Cl | -3.25% (inactive) |
| OCCC(F)(F)C(F)(F)C(F)(F)C(F)(F)C(F)(F)C(F)(F)F | -2.23% (inactive) |
| CC(C)=CCC/C(C)=C\C#N | 3.35% (inactive) |
| CCCCCCCCCCCCCCCCN(C)C | -0.164% [at 6.9 µM] (inactive) |
| N=C(N)N | -1.86% (inactive) |
| O=C(O)P(=O)(O)O | -0.0742% (inactive) |
| O=C(OOC(=O)c1ccccc1)c1ccccc1 | -1.05% (inactive) |
| C=CCN(CC=C)CC=C | -4.06% (inactive) |
| C=CCCCCCCCCCCCCCC | 1.61% [at 29.2 µM] (inactive) |
| BrCCOc1ccccc1 | -2.56% [at 79.2 µM] (inactive) |
| CCC(C)SSC(C)CC (stereo not given) | 2.41% (inactive) |
| O=C1c2ccccc2C(=O)N1CO | 0.199% [at 79.2 µM] (inactive) |
| Clc1cc(Cl)c(Cl)c(Cl)c1Cl | 0.116% (inactive) |
| CCCCOCCCC | 0.972% (inactive) |
